Hits are enriched below; roughly 16% of the tested compounds scored in any of these assays.
TDP1 block: qHTS Assay for Inhibitors of Tyrosyl-DNA Phosphodiesterase (TDP1) | Tyrosyl-DNA phosphodiesterase 1 (Homo sapiens), Q9NUW8 | recombinant TDP1, AlphaScreen DNA substrate cleavage | Potency, µM (highest dose often 130 µM), usual class: inhibitors | actives 0.28% (n = 350,000) | AID 485290, 2010; note: nearly all actives have a fitted effect of over 40% in size
Target sequence (Q9NUW8 whole entry, looked up): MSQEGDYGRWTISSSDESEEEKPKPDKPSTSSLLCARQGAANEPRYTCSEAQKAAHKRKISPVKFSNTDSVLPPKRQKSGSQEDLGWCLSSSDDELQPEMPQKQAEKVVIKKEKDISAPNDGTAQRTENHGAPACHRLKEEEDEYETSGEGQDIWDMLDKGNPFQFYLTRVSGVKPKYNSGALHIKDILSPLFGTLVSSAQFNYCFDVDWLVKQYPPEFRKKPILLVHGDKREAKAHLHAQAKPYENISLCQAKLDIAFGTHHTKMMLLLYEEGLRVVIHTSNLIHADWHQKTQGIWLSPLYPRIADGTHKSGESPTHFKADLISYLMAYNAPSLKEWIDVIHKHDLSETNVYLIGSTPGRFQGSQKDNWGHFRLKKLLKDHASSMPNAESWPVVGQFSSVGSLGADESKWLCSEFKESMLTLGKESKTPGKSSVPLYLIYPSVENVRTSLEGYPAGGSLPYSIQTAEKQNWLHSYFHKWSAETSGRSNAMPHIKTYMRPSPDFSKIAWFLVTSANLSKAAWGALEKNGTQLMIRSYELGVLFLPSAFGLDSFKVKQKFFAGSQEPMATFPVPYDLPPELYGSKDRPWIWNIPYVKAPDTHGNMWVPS
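Compounds were preincubated with Tdp1 (1 nM final) for 15 min at room temperature before substrate (15 nM final) started a 5 min reaction; beads (10 ug/ml final) were then added for 10 min before AlphaScreen detection.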
uPA surface inh: qHTS for Inhibitors of Cell Surface uPA Generation; AID 540303, 2011; Potency, µM (highest dose often 38.3 µM), usual class: inhibitors; actives 0.31% (n = 330,000); cell surface uPA generation assay, qHTS; active = well fitted inhibition curve with a large enough effect; inconclusive = small, poorly fitted or top-dose-only effect; inactive = no such curve, though single readings can be large or run the other way; tested in mouse RAW 264.7 cells; note: nearly all actives have a fitted effect of over 55% in size
DT40 TDP1 CPT: qHTS for Inhibitors of human tyrosyl-DNA phosphodiesterase 1 (TDP1): qHTS in cells in presence of CPT. AID 686979, 2013. chicken DT40 Tdp1-/-;hTDP1 cells + 20 nM CPT, ATP luminescence, 48 h. Potency, µM (highest dose often 46.2 µM), usual class: inhibitors. actives 12% (n = 420,000); note: nearly all actives have a fitted effect of over 55% in size
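Cell growth measured by CellTiter-Glo luminescence after a minimum 48 h, 37 C compound exposure with 20 nM CPT in Tdp1-knockout DT40 cells stably expressing hTDP1, seeded 400/well; qHTS titration format.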
miR-21 act: qHTS Assay for Modulators of miRNAs and/orActivators of miR-21; Potency, µM (doses to about 38.3 µM), most hits filed as activators; AID 2288, 2010; 340,000 tested, under 10 active; HeLa miR-21 FLuc reporter, luciferase, 48 h;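 note: miR-21 action dims this reporter so a rising signal means less miR-21 action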
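Using DMEM plus 10% FBS, HeLa miR-21-FLuc cells are incubated with test compounds (final up to about 40uM) for 48 hours; firefly luciferase signal is then imaged following reagent-mediated lysis.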
DT40 TDP1 no CPT: qHTS for Inhibitors of human tyrosyl-DNA phosphodiesterase 1 (TDP1): qHTS in cells in absence of CPT; DT40 Tdp1-/- hTDP1 cells, no CPT, ATP luminescence, 48 h; Potency, µM (highest dose often 46.2 µM), hits mostly inhibitors; actives 15% (n = 420,000); note: nearly all actives have a fitted effect of over 55% in size
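Chicken DT40 Tdp1-/- cells stably complemented with human TDP1 were seeded at 400 cells/well with DMSO in place of 20 nM camptothecin. After compound pinning, cells grew at least 48 hr at 37 °C; viability read by CellTiter-Glo luminescence.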
Hits are given with their value; n = inactive; u = inconclusive; x = no result shown; ! = a repeat was not active. Unless noted, calls come from the whole dose curve; as a rule, active = well fitted curve in the direction sought with a large enough effect; inconclusive = small, poorly fitted or top-dose-only effect, or another doubt; inactive = no such curve, though single readings can be large; an effect the other way counts as inactive or inconclusive.

SMILES | TDP1 block | uPA surface inh | DT40 TDP1 CPT | miR-21 act | DT40 TDP1 no CPT
CC(C)=CCC/C(C)=C/CNC(=O)CC1C[C@H](C(=O)N(C(C)C)C(C)C)[C@@]2(C)c3[nH]c4ccccc4c3CCN2C1=O (stereo partly specified) | n | n | 16µM | x | 23µM
Cc1ccc2nc(C3CCCCC3)c(Cc3ccccc3C(F)(F)F)n2c1 | x | x | n | x | 16µM
COc1cccc(-c2cc(C(=O)NCC3CCCO3)on2)c1 (stereo unspecified) | n | n | n | n | n
Cc1c(N=C2N=C(NC(=O)c3ccc(F)cc3)c3ccccc32)c(=O)n(-c2ccccc2)n1C | n | n | 16.4µM | n | 23.1µM
CSc1nc(-c2ccccc2)nn1C(=O)c1ccccc1 | n | n | u | n | 23µM
CCOc1ncccc1C(=O)Nc1ccc2nc(C)sc2c1 | n | n | u | n | 18µM
CN(C)S(=O)(=O)c1cccc(C(=O)N2CCN(S(=O)(=O)c3ccc4c(c3)OCCO4)CC2)c1 | x | x | u | x | 16µM
CCC1CC(C(=O)Nc2ccccc2)C(=O)O1 (stereo unspecified) | x | n | n | x | n
CCOC(=O)c1[nH]c(C)c(C(=O)Nc2ccc(C)c(F)c2)c1C | n | x | 10µM | n | 18µM
CCOC(=O)C1CCCN(C(=S)Nc2ccc(F)cc2)C1 (stereo unspecified) | n | n | n | n | n
CCN(CC)c1ccc(NC(=O)c2cccnc2)c(C)c1 | n | n | u | n | u
CC1CCCN(c2nc(-c3cccnc3)nc3scc(-c4ccccc4)c23)C1 (stereo unspecified) | n | n | u | n | 18µM
CCC(=O)OC1(C)C(=O)C=C2C=C(/C=C/COC)OC=C2C1=O (stereo unspecified) | n | x | x | x | x
COc1ccc(OC)c(CN2CCN(C(=O)c3cc(S(=O)(=O)N4CCOCC4)ccc3C)CC2)c1 | x | n | n | x | n
Cc1sc2ncnc(N3CCN(CCOc4ccc(Cl)cc4)CC3)c2c1C | n | x | 2.51µM | n | 2.51µM
C[C@H](CO)N1C[C@H](C)[C@@H](CN(C)Cc2ccc3c(c2)OCO3)Oc2c(NC(=O)C3CCCCC3)cccc2C1=O | n | n | 21µM | x | 23µM
Cc1ccc(S(=O)(=O)Nc2cc(C(=O)NCCN3CCCC3)ccc2N2CCCCC2)cc1 | n | n | 21µM | n | 16µM
O=C(NCCc1ccccn1)/C(=C/c1ccco1)NC(=O)c1ccccc1 | n | n | n | n | n
O=C(CSc1nc2c(c(=O)[nH]1)CN(Cc1ccc(F)cc1)CC2)Nc1ccc(F)cc1 | n | n | 21µM | n | 16µM
O=c1c2ccccc2oc2cc(C#Cc3ccccn3)ccc12 | x | n | n | x | n
CN(CCO)c1nc(-c2cccs2)nc2ccccc12 | u | x | 17.8µM | x | u
COc1nc(C#N)nc(N2CCCCC2)n1 | n | x | u | x | 20µM
CCCn1c(SCC(=O)N2CCCCC2)nnc1C(C)C | n | n | u | n | u
CC(C)C[C@H](NC(=O)c1nc[nH]c1C(=O)NCC(=O)OC(C)(C)C)C(=O)OC(C)(C)C | n | u | u | n | u
O=C(/C=C/c1c[nH]c2ccccc12)c1cccc2ccccc12 | n | n | 16.4µM | n | 11.6µM
SMILES | TDP1 block | uPA surface inh | DT40 TDP1 CPT | miR-21 act | DT40 TDP1 no CPT
CCOC(=O)c1c(C)oc2ccc(N(C(C)=O)S(=O)(=O)c3c(C)cc(C)cc3C)cc12 | x | x | x | n | x
c1ccc(-c2nc3ccccc3[nH]2)nc1 | n | n | u | n | 16µM
CCOC(=O)N1CCN(Cc2nc(N)nc(Nc3ccc(OC)cc3)n2)CC1 | n | x | n | n | n
Cc1ccc(C)c(CN2CCC(CNC(=O)C(CC(C)C)N3Cc4ccccc4C3=O)CC2)c1 (stereo unspecified) | n | x | u | n | 11.6µM
CC(=O)c1ccc(NS(=O)(=O)c2ccc(-c3cnc(C4CC4)o3)cc2)cc1 | n | n | n | n | u
CC1Cc2cc(S(=O)(=O)N3CCN(c4cccc(Cl)c4)CC3)ccc2N1C(=O)C1CC1 (stereo unspecified) | n | n | u | n | u
Cc1ccc(OCC(=O)Nc2ccc([N+](=O)[O-])cc2)cc1 | n | n | n | n | n
COc1cc(/C=N\Nc2ccc([N+](=O)[O-])cc2)ccc1OCC(=O)Nc1ccc(C)c(C)c1 | n | n | u | n | 18µM
CC1=C(C(=O)Nc2ccc(F)cc2)C(c2cccc(C)c2)n2nc(CCCO)nc2N1 (stereo unspecified) | n | n | n | n | n
O=C(Nc1cccc(S(=O)(=O)N2CCOCC2)c1)c1ccccc1[N+](=O)[O-] | n | n | n | x | n
O=C(O)c1ccccc1C(=O)Nc1ccccn1 | n | n | n | n | n
CN1CCN(c2ccc(-c3cccc(NC(=O)COc4ccccc4)c3)nn2)CC1 | x | n | u | x | 21µM
O=C(Cn1nnc(-c2ccccc2)n1)N/N=C/c1cccc([N+](=O)[O-])c1O | n | n | u | n | 21µM
CC(=O)c1cccc(NC(=O)c2ccc3c(=O)n4c(nc3c2)CCCCC4)c1 | n | n | u | n | u
O=S(=O)(c1ccc(Cl)c2ccccc12)N1CCCC1 | n | n | n | n | 0.46µM
CC1(C)CC(=O)C(C=NCCN2CCOCC2)=C(O)C1 | n | n | n | n | n
O=C(O)c1ccc(NS(=O)(=O)c2cccc(C(=O)Nc3cccc(C(=O)O)c3)c2)cc1 | x | n | n | n | n
COc1cccc(-c2cnc(C(O)c3cccc(F)c3)[nH]2)c1 (stereo unspecified) | x | x | u | x | n
COCC1CCN(C(=O)C2CCN(c3nc(-c4ccccc4)nc4c3CCC4)CC2)C1 (stereo unspecified) | n | n | u | n | u
Clc1cccc(-c2nc3ccccn3c2Nc2ccc3c(c2)OCCO3)c1 | n | x | u | n | 8.2µM
CCCC1=Nc2cc(C(=O)NCC(C)c3ccccc3)ccc2Sc2ccccc21 (stereo unspecified) | n | x | u | u | u
COc1ccc(N/C(C)=C/C(=S)Nc2ccccc2)cc1 | n | n | 10µM | n | u

Source: PubChem (National Center for Advancing Translational Sciences (NCATS))
